Source: PubChem BioAssay (Tox21)
Inconclusive results are not listed. The source made the active and inactive calls. Unless noted, the call rests on the fitted dose curve; in most records, active means well fitted curve in the direction sought with a large enough effect in the repeat runs; inconclusive means weak or mixed curves; inactive means no such curve, though single readings can be large; an effect the other way counts as inactive or inconclusive.

Key:
[1] = qHTS assay to test for compound auto fluorescence at 535 nm (green) in HEK293 cells (AID 720680)
[2] = qHTS assay to test for compound auto fluorescence at 460 nm (blue) in HEK293 cell free culture (AID 720681)
Outline: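 Blue fluorescence (Ex 405/Em 460 nm, triamterene-equivalent) was read immediately after pin transfer of compound or DMSO into medium (DMEM, 10% FBS) without cells.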

[3] = qHTS assay to test for compound auto fluorescence at 535 nm (green) in HEK293 cell free culture (AID 720682)
Outline: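 Cell-free medium (DMEM, 10% FBS) receives compound or DMSO by pintool. Plate read directly at Ex 485/Em 535 nm. Signal converted to fluorescein equivalency.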

[4] = qHTS assay to test for compound auto fluorescence at 590 nm (red) in HEK293 cell free culture (AID 720683)
Outline: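 Red-channel autofluorescence of compounds in culture medium (DMEM, 10% FBS), no cells, measured at 540/590 nm. Rose Bengal sodium is the reference fluorophore for equivalence.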

[5] = qHTS assay to test for compound auto fluorescence at 590 nm (red) in HepG2 cell free culture (AID 720684)
Outline: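 Plate contents were MEM with 10% FBS plus test compound or DMSO, no cells. Fluorescence was recorded with 540 nm excitation and 590 nm emission.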

[6] = qHTS assay to test for compound auto fluorescence at 460 nm (blue) in HepG2 cell free culture (AID 720685)
Outline: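 Compound (23 nL) or DMSO pinned into cell-free MEM with 10% FBS; blue fluorescence read at 405/460 nm excitation/emission, expressed as auto-fluorescence equivalency to triamterene.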

[7] = qHTS assay to test for compound auto fluorescence at 535 nm (green) in HepG2 cell free culture (AID 720686)
[8] = qHTS assay to test for compound auto fluorescence at 460 nm (blue) in HepG2 cells (AID 720687)
Outline: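 Blue-channel autofluorescence (Ex/Em 405/460 nm, triamterene-equivalent) was measured after 1 hr compound exposure at 37 C, 5% CO2. Cells were HepG2, plated overnight at 37 C in MEM plus 10% FBS.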

[9] = biological target: Glucocorticoid receptor (Homo sapiens) (UniProt P04150); assay: qHTS assay to identify small molecule agonists of the glucocorticoid receptor (GR) signaling pathway (AID 720691; active means well fitted activation curve with a large enough effect in the signal ratio in the repeat runs, not every such curve was filed as active; the % refers to the signal ratio); conditions: GR-bla HeLa, beta-lactamase reporter ratio, 18 h; activation: at 62.4 µM (top of the series)
Glucocorticoid receptor (Homo sapiens), sequence (P04150 whole entry, looked up): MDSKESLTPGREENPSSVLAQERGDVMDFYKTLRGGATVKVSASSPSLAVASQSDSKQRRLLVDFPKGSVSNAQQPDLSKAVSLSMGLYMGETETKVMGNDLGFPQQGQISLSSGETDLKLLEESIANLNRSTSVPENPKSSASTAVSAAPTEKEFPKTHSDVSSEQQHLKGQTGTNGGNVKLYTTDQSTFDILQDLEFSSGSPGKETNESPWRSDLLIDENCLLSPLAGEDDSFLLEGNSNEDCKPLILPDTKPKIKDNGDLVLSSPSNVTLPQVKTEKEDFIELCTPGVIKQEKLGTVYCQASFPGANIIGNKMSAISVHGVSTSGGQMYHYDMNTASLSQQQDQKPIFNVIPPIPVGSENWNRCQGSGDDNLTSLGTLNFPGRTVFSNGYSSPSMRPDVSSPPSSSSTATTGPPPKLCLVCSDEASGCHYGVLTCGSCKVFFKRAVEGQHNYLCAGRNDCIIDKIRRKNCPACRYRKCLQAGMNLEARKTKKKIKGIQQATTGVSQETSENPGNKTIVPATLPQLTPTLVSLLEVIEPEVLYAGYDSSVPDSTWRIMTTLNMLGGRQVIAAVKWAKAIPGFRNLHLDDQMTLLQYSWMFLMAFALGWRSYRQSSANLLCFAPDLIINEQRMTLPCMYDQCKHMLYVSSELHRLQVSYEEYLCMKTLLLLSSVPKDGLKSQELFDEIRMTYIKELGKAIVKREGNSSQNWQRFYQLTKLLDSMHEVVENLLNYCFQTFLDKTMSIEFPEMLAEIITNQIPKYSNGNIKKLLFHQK
Outline: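 Beta-lactamase reporter activity, read as fluorescence intensity, was measured in GR-bla HeLa cells exposed to compounds for 18 h at 37 C and then loaded with LiveBLAzer B/G FRET substrate for 2 h at room temperature.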

[10] = biological target: Glucocorticoid receptor (Homo sapiens) (UniProt P04150); assay: qHTS assay to identify small molecule antagonists of the glucocorticoid receptor (GR) signaling pathway (AID 720692; active means well fitted inhibition curve with a large enough effect in the signal ratio in the repeat runs, not every such curve was filed as active; the % refers to the signal ratio)
Outline: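 Fluorescence from cleaved LiveBLAzer B/G FRET substrate reports GRE-driven beta-lactamase in HeLa cells; compounds are tested against 5 nM dexamethasone (final) over 18 h at 37 C, substrate incubation 2 h at room temperature.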

[11] = qHTS assay to identify small molecule antagonists of the glucocorticoid receptor (GR) signaling pathway - cell viability counter screen (AID 720693); further: nearly all actives have a fitted effect of over 55% in size
[12] = qHTS assay for identifying genotoxic compounds that show differential cytotoxicity against isogenic chicken DT40 cell lines with known DNA damage response pathways - wild type cell line (AID 743012); further: nearly all actives have a fitted effect of over 60% in size; further: potency means the concentration at half of the fitted maximal effect
Outline: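 Quantitative HTS on parental DT40 cells: 40 h compound treatment at 37 C/5% CO2, with viability then determined by CellTiter-Glo luminescence. Values serve as the DNA repair-proficient reference for differential cytotoxicity.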

[13] = qHTS assay for identifying genotoxic compounds that show differential cytotoxicity against isogenic chicken DT40 cell lines with known DNA damage response pathways - Rev3 mutant cell line (AID 743014); further: nearly all actives have a fitted effect of over 55% in size; further: potency means the concentration at half of the fitted maximal effect
[14] = qHTS assay for identifying genotoxic compounds that show differential cytotoxicity against isogenic chicken DT40 cell lines with known DNA damage response pathways - Rad54/Ku70 mutant cell line (AID 743015); further: nearly all actives have a fitted effect of over 60% in size; further: potency means the concentration at half of the fitted maximal effect
[15] = qHTS assay to identify small molecule antagonists of the androgen receptor (AR) signaling pathway - cell viability counter screen (AID 743033; further: nearly all actives have a fitted effect of over 45% in size)
[16] = biological target: Androgen receptor (Homo sapiens) (UniProt P10275); assay: qHTS assay to identify small molecule antagonists of the androgen receptor (AR) signaling pathway (AID 743035; active means well fitted inhibition curve with a large enough effect in the signal ratio in the repeat runs, not every such curve was filed as active; the % refers to the signal ratio)
Androgen receptor (Homo sapiens), sequence (P10275 whole entry, looked up): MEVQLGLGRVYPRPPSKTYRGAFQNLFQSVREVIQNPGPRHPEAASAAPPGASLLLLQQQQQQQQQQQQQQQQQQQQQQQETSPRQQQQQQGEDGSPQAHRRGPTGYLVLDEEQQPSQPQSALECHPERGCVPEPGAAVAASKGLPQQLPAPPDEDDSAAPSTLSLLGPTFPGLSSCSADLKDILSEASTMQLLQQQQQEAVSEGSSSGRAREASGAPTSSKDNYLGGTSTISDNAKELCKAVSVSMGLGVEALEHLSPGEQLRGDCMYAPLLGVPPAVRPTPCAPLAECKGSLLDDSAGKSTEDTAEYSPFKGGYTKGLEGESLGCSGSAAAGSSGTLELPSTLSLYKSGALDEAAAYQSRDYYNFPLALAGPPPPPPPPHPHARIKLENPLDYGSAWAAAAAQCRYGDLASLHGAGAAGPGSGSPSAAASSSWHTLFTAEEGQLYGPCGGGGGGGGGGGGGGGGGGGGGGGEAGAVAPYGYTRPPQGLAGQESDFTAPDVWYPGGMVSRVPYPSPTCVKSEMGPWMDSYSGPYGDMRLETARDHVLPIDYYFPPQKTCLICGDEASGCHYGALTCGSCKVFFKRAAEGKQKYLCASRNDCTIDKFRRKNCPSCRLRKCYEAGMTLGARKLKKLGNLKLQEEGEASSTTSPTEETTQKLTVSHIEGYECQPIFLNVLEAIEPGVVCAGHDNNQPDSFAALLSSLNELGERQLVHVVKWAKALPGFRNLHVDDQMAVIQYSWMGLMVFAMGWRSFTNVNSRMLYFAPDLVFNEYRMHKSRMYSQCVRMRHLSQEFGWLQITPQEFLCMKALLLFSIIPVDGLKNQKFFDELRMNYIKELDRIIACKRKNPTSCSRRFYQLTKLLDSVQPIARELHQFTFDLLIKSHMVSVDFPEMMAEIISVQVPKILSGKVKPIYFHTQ
Outline: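 Cell line: GeneBLAzer AR-UAS-bla GripTite (HEK293). Stimulus: R1881 added after compound. Exposure: 16 h, 37C, 5% CO2. Readout: LiveBLAzer B/G FRET fluorescence after 2 h at room temperature.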

[17] = biological target: Androgen receptor (Homo sapiens) (UniProt P10275); assay: qHTS assay to identify small molecule agonists of the androgen receptor (AR) signaling pathway using the MDA cell line (AID 743040; further: nearly all actives have a fitted effect of over 20% in size)
Outline: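 After a 5 h incubation at 37C and 0% CO2, MDA-kb2 reporter cells were dosed with compounds in DMSO and kept 16 h under the same conditions. Luciferase activity was then read as luminescence with ONE-Glo.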

[18] = qHTS assay to identify small molecule antagonists of the androgen receptor (AR) signaling pathway using the MDA cell line - cell viability counter screen (AID 743041; further: nearly all actives have a fitted effect of over 45% in size; further: potency means the concentration at half of the fitted maximal effect)
Outline: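 R1881-driven MDA-kb2 AR-luc cells, 3,000/well, were dosed with library compounds for 16 h; cell health came from CellTiter-Fluor fluorescence in the reporter wells.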

[19] = biological target: Androgen receptor (Homo sapiens) (UniProt P10275); assay: qHTS assay to identify small molecule antagonists of the androgen receptor (AR) signaling pathway using the MDA cell line (AID 743042; further: nearly all actives have a fitted effect of over 55% in size)
Outline: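 Antagonist mode: compounds plus R1881 agonist added to MDA-kb2 AR-luc cells, incubated 16 h at 37C. Luciferase reporter luminescence quantified, with multiplexed CellTiter-Fluor readout for cell viability.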

[20] = qHTS assay to identify small molecule antagonists of the thyroid receptor (TR) signaling pathway - cell viability counter screen (AID 743064); further: nearly all actives have a fitted effect of over 50% in size; further: potency means the concentration at half of the fitted maximal effect
Outline: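 GH3.TRE-Luc cells, 4 h pre-plating; cpd + T3 1 nM final; 37 °C 23.5 h; CellTiter-Fluor 30 min; fluorescence read.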
On the % scale 0 is the no-effect control and ±100 the full control effect.

BrCCCBr
inactive: outcome [1] | Potency [2] | outcome [3] | outcome [4] | outcome [5] | Potency [6] | Potency [7] | Potency [8] | Potency [9] | Potency [10] | Potency [11] | Potency [12] | Potency [13] | Potency [14] | Potency [15] | Potency [16] | outcome [17] | Potency [18] | Potency [19] | Potency [20]

CN1CCc2cc(Cl)c(O)cc2[C@H]2c3ccccc3CC[C@@H]21
active: Potency [20] 13.3 µM
inactive: outcome [1] | Potency [2] | outcome [3] | outcome [4] | outcome [5] | Potency [6] | Potency [7] | Potency [8] | Potency [9] | Potency [15] | Potency [18]

CCOP(=S)(NC(C)C)Oc1ccccc1C(=O)OC(C)C (centres undefined)
active: Potency [12] 15.4 µM | Potency [13] 13.7 µM | Potency [14] 17.2 µM | Potency [18] 61.1 µM
inactive: outcome [1] | Potency [2] | outcome [3] | outcome [4] | outcome [5] | Potency [6] | Potency [7] | Potency [8] | Potency [9]

CC(C)c1c(CN(C)C(C)Cc2ccccc2)n(C)n(-c2ccccc2)c1=O (centres undefined)
inactive: fluorescence, % of fluorescein [1] -0.0005% [at 18.6 µM] | fluorescence, % of fluorescent control [2] 0.024% [at 18.6 µM] | activity change [3] -0.0364% [at 18.6 µM] | fluorescence, % of fluorescent control [4] 0.362% [at 18.6 µM] | fluorescence, % of Rose Bengal [5] -0.353% [at 18.6 µM] | fluorescence, % of fluorescent control [6] -0.0993% [at 18.6 µM] | fluorescence, % of fluorescein control [7] -0.009% [at 18.6 µM] | fluorescence, % of fluorescent control [8] 0.105% [at 18.6 µM] | Potency [9] | Potency [10] | Potency [11] | Potency [15] | Potency [18] | Potency [20]
active: Potency [12] 6.39 µM

COC(=O)/C=C(\C)OP(=O)(OC)OC
active: Potency [13] 24.3 µM
inactive: outcome [1] | Potency [2] | outcome [3] | outcome [4] | outcome [5] | Potency [6] | Potency [7] | Potency [8] | Potency [9] | Potency [11] | Potency [12] | Potency [14] | Potency [15] | Potency [18]

CCCCN(CCCC)C(=S)[S-].CCCCN(CCCC)C(=S)[S-].[Ni+2]
inactive: outcome [1] | Potency [2] | outcome [3] | outcome [4] | outcome [5] | Potency [6] | Potency [7] | Potency [8] | Potency [9] | Potency [10] | Potency [11] | Potency [12] | Potency [13] | Potency [14] | Potency [15] | Potency [18] | Potency [20]

CCCCON=O
inactive: outcome [1] | Potency [2] | outcome [3] | outcome [4] | outcome [5] | Potency [6] | Potency [7] | Potency [8] | Potency [9] | Potency [10] | Potency [11] | Potency [12] | Potency [13] | Potency [14] | Potency [15] | Potency [18] | Potency [20]

Cc1ccc2cc3c(ccc4ccccc43)c3c2c1CC3
inactive: outcome [1] | Potency [2] | outcome [3] | outcome [4] | outcome [5] | Potency [6] | Potency [7] | Potency [8] | Potency [9] | Potency [10] | Potency [11] | Potency [13] | Potency [14] | Potency [15] | Potency [18]

C=Cc1cccc(CCl)c1
inactive: outcome [1] | Potency [2] | outcome [3] | outcome [4] | outcome [5] | Potency [6] | Potency [7] | Potency [8] | Potency [9] | Potency [10] | Potency [11] | Potency [12] | Potency [14] | Potency [15] | Potency [18] | Potency [20]

COc1ccc2c3c1O[C@H]1[C@H](O)CC[C@H]4[C@@H](C2)N(C)CC[C@@]341
inactive: outcome [1] | Potency [2] | outcome [3] | outcome [4] | outcome [5] | Potency [6] | Potency [7] | Potency [8] | Potency [9] | Potency [10] | Potency [11] | Potency [12] | Potency [13] | Potency [14] | Potency [15] | Potency [18] | Potency [20]

CCN(CC)CCc1c[nH]c2ccccc12
inactive: outcome [1] | Potency [2] | outcome [3] | outcome [4] | outcome [5] | Potency [6] | Potency [7] | Potency [8] | Potency [9] | Potency [10] | Potency [11] | Potency [13] | Potency [14] | Potency [15] | Potency [18]

Nc1cc(Cl)ccc1Cl
inactive: outcome [1] | Potency [2] | outcome [3] | outcome [4] | outcome [5] | Potency [6] | Potency [7] | Potency [8] | Potency [9] | Potency [10] | Potency [12] | Potency [13] | Potency [15] | Potency [18] | Potency [20]

CCN(CC)CCN1C(=O)CN=C(c2ccccc2F)c2cc(Cl)ccc21
active: Potency [13] 13.3 µM | Potency [14] 26.6 µM | Potency [20] 29.8 µM
inactive: outcome [1] | Potency [2] | outcome [3] | outcome [4] | outcome [5] | Potency [6] | Potency [7] | Potency [8] | Potency [9] | Potency [10] | Potency [11] | Potency [15] | Potency [18]

OCC(Br)CBr (centres undefined)
inactive: outcome [1] | Potency [2] | outcome [3] | outcome [4] | outcome [5] | Potency [6] | Potency [7] | Potency [8] | Potency [9] | Potency [11] | Potency [12] | Potency [13] | Potency [14] | Potency [15] | Potency [20]

CCNc1nc(NC(C)C(C)C)nc(SC)n1 (centres undefined)
inactive: outcome [1] | Potency [2] | outcome [3] | outcome [4] | outcome [5] | Potency [6] | Potency [7] | Potency [8] | Potency [9] | Potency [10] | Potency [11] | Potency [15] | Potency [18] | Potency [20]
active: Potency [12] 38.6 µM | Potency [13] 34.4 µM

CCN(CC)Cc1nccn1-c1ccc([N+](=O)[O-])cc1C(=O)c1ccccc1Cl
inactive: outcome [1] | Potency [2] | outcome [3] | outcome [4] | outcome [5] | Potency [6] | Potency [7] | Potency [8] | Potency [9] | Potency [10] | Potency [11] | Potency [15] | Potency [18]
active: Potency [12] 29.8 µM | Potency [13] 29.8 µM
